Data taken from the supplement of paper PMC12494721.
Where a name gives a salt, the structure may show the parent alone.

What was measured:
Conditions in all cases: incubation time: 27 h, anaerobic, 37 °C;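 for the amine columns active = adjusted P below 0.05 in both replicates with a change the same way and a mean fold change under 0.8 or over 1.25; inactive = the rest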
[1] = test system: Clostridium sporogenes DSM 1664; test: growth (OD595) fold change vs plate DMSO controls (fold change (ratio)); higher = more growth
In short: (§1)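 The measure reported is growth, taken as fold change against the median of DMSO controls on the same plate. Anaerobic mGAM cultures in 96-well plates (27 h, 37 °C) were read at 595 nm, blank-subtracted, corrected for compound background using 20 µM compound solutions in water, and multiplied by a calibration factor of 5 to give OD. Any fold change above 1.5 became NA, and 2 biological replicates were averaged.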

Escherichia coli IAI1 [2] = test: as above
In short: as §1

[3] = test system: Klebsiella aerogenes DSM 30053; test: as above
In short: as §1

[4] = test system: Ruminococcus gnavus DSM 108212; test: as above
In short: as §1

[5] = test system: Klebsiella aerogenes DSM 30053; test: fold change of Histamine concentration vs plate DMSO controls (fold change (ratio)); higher = more amine produced, active = hit call of the paper (significant change in both replicates, either direction)
In short: (§2)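 Extracts of whole anaerobic mGAM cultures were analysed for amines by LC–triple-quadrupole MS with dynamic MRM and external calibration curves, with drift corrected within batch. Four gut strains were grown at 37 °C for 27 h in 80 µL wells with compounds at 20 µM final, sweeteners at 50 µM final. Each value expresses fold change over plate DMSO controls. The average of 2 biological replicates is shown.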

[6] = test system: Clostridium sporogenes DSM 1664; test: fold change of Tryptamine concentration vs plate DMSO controls (fold change (ratio)); higher = more amine produced, active = hit call of the paper (significant change in both replicates, either direction)
In short: as §2

[7] = test system: Ruminococcus gnavus DSM 108212; test: as above
In short: as §2

Escherichia coli IAI1 [8] = test: fold change of Putrescine concentration vs plate DMSO controls (fold change (ratio)); higher = more amine produced, active = hit call of the paper (significant change in both replicates, either direction)
In short: as §2

[9] = test system: Klebsiella aerogenes DSM 30053; test: as above
In short: as §2

Escherichia coli IAI1 [10] = test: fold change of Cadaverine concentration vs plate DMSO controls (fold change (ratio)); higher = more amine produced, active = hit call of the paper (significant change in both replicates, either direction)
In short: as §2

[11] = test system: Klebsiella aerogenes DSM 30053; test: as above
In short: as §2

[12] = test system: Ruminococcus gnavus DSM 108212; test: fold change of 2-Phenylethylamine concentration vs plate DMSO controls (fold change (ratio)); higher = more amine produced, active = hit call of the paper (significant change in both replicates, either direction)
In short: as §2

Row | Compound | growth [1] | growth (Escherichia coli IAI1 [2]) | growth [3] | growth [4] | fold change of Histamine concentration [5] | fold change of Tryptamine concentration [6] | fold change of Tryptamine concentration [7] | fold change of Putrescine concentration (Escherichia coli IAI1 [8]) | fold change of Putrescine concentration [9] | fold change of Cadaverine concentration (Escherichia coli IAI1 [10]) | fold change of Cadaverine concentration [11] | fold change of 2-Phenylethylamine concentration [12]
1 | CCCCC(C)(O)C/C=C/[C@H]1[C@H](O)CC(=O)[C@@H]1CCCCCCC(=O)OC (mixture of isomers) [Misoprostol] (20 µM) | 1.14 | 0.994 | 1.03 | 1.19 | 1.04 (inactive) | 0.979 (inactive) | 0.987 (inactive) | 0.988 (inactive) | 1.02 (inactive) | 0.994 (inactive) | 0.995 (inactive) | 0.945 (inactive)
2 | CCc1c(C)[nH]c2c1C(=O)C(CN1CCOCC1)CC2 (stereo unspecified) [Molindone hydrochloride] (20 µM) | 0.781 | 1.07 | 1 | 1.1 | 1.02 (inactive) | 1.02 (inactive) | 1.07 (inactive) | 1.03 (inactive) | 0.987 (inactive) | 0.906 (inactive) | 1.01 (inactive) | 1.08 (inactive)
3 | CC(C)N1CCN(c2ccc(OCC3COC(Cn4cncn4)(c4ccc(Cl)cc4Cl)O3)cc2)CC1 (stereo unspecified) [Terconazole] (20 µM) | 1.12 | 1 | 1.01 | 1 | 0.996 (inactive) | 0.976 (inactive) | 1 (inactive) | 1 (inactive) | 0.993 (inactive) | 0.989 (inactive) | 1 (inactive) | 0.977 (inactive)
4 | CC(C(=O)O)c1ccc2c(c1)CC(=O)c1ccccc1S2 (stereo unspecified) [Zaltoprofen] (20 µM) | 0.876 | 0.998 | 0.985 | 0.873 | 1.1 (inactive) | 1.01 (inactive) | 1.12 (inactive) | 1.01 (inactive) | 1.04 (inactive) | 0.931 (inactive) | 1.05 (inactive) | 1.33 (inactive)
5 | CC1(C)S[C@@H]2[C@H](NC(=O)[C@H](N)c3ccccc3)C(=O)N2[C@H]1C(=O)O [Ampicillin sodium salt] (20 µM) | 0.00123 | 0.943 | 0.726 | 0.0281 | 1.2 (inactive) | 0.0126 (active) | 0.0802 (active) | 0.981 (inactive) | 1.02 (inactive) | 1.23 (inactive) | 1.18 (inactive) | 0.0719 (active)
6 | COC1=C(OC)C(=O)C(CCCCCCCCCCO)=C(C)C1=O [Idebenone] (20 µM) | 1.18 | 1 | 1.01 | 0.839 | 1.06 (inactive) | 1.02 (inactive) | 1.06 (inactive) | 0.947 (inactive) | 1.01 (inactive) | 1.05 (inactive) | 1.08 (inactive) | 1.17 (inactive)
7 | CC(CN(C)C)CN1c2ccccc2Sc2ccccc21 (stereo unspecified) [Trimeprazine tartrate] (20 µM) | 1.23 | 1.01 | 1.07 | 0.937 | 0.989 (inactive) | 1.08 (inactive) | 0.804 (inactive) | 0.885 (inactive) | 1 (inactive) | 1.02 (inactive) | 1.01 (inactive) | 0.818 (inactive)
8 | OCC(CO)N[C@H]1C[C@](O)(CO)[C@@H](O)[C@H](O)[C@H]1O [Voglibose] (20 µM) | 1.03 | 1.05 | 1.03 | 1.17 | 1.02 (inactive) | 1.06 (inactive) | 1.06 (inactive) | 0.984 (inactive) | 0.99 (inactive) | 0.917 (inactive) | 1.01 (inactive) | 1.09 (inactive)
9 | CCC(Cc1c(I)cc(I)c(N)c1I)C(=O)O (stereo unspecified) [Iopanoic acid] (20 µM) | 0.989 | 1.13 | 1 | 1.05 | 0.999 (inactive) | 0.978 (inactive) | 0.879 (inactive) | 1.1 (inactive) | 0.994 (inactive) | 1.04 (inactive) | 0.985 (inactive) | 0.969 (inactive)
10 | CC(C(=O)O)c1ccc2c(c1)Cc1cccnc1O2 (stereo unspecified) [Pranoprofen] (20 µM) | 1.01 | 1.06 | 1.03 | 0.92 | 0.978 (inactive) | 0.985 (inactive) | 0.95 (inactive) | 0.95 (inactive) | 1.01 (inactive) | 0.993 (inactive) | 1.01 (inactive) | 0.94 (inactive)
11 | NS(=O)(=O)c1cc(C(=O)O)c(NCc2ccco2)cc1Cl [Furosemide] (20 µM) | 0.941 | 1.01 | 1.04 | 1.22 | 0.987 (inactive) | 0.964 (inactive) | 1.01 (inactive) | 1.04 (inactive) | 0.984 (inactive) | 0.995 (inactive) | 0.988 (inactive) | 0.964 (inactive)
12 | O=C(Oc1ccccc1)n1c(C(F)(F)F)nc2cc(Cl)c(Cl)cc21 (20 µM) | 0.822 | 0.604 | 0.714 | 0.827 | 1.39 (active) | 1.11 (inactive) | 0.875 (inactive) | 1.38 (active) | 0.931 (inactive) | 1.59 (active) | 0.926 (inactive) | 0.917 (inactive)
13 | CC(Cc1cccc(C(F)(F)F)c1)NCCOC(=O)c1ccccc1 (stereo unspecified) [Benfluorex] (20 µM) | 1.08 | 0.988 | 0.966 | 0.795 | 1.02 (inactive) | 0.988 (inactive) | 0.786 (active) | 1.06 (inactive) | 1 (inactive) | 0.975 (inactive) | 0.99 (inactive) | 0.797 (inactive)
14 | CCOc1ccc2nc3cc(N)ccc3c(N)c2c1 [Ethacridine lactate] (20 µM) | 0.937 | 0.981 | 0.974 | 0.954 | 0.985 (inactive) | 1.07 (inactive) | 0.856 (inactive) | 1.14 (inactive) | 1.01 (inactive) | 1.12 (inactive) | 0.993 (inactive) | 0.837 (inactive)
15 | CNC(C)CCC=C(C)C (stereo unspecified) [Isometheptene mucate] (20 µM) | 0.966 | 0.977 | 1.01 | 1.24 | 1.09 (inactive) | 0.944 (inactive) | 1.01 (inactive) | 0.979 (inactive) | 1.04 (inactive) | 1.01 (inactive) | 1.02 (inactive) | 0.954 (inactive)
16 | Cc1ccc(C(C)NC(=O)[C@@H](NC(=O)OC(C)C)C(C)C)cc1 (stereo partly specified) (20 µM) | 1.07 | 1.02 | 1.04 | 0.999 | 1.02 (inactive) | 1.02 (inactive) | 1.03 (inactive) | 0.974 (inactive) | 1 (inactive) | 1.03 (inactive) | 1.02 (inactive) | 1.07 (inactive)
17 | CC(C)[C@H](N)C(=O)OCC(CO)OCn1cnc2c(=O)nc(N)[nH]c21 (stereo partly specified) [Valganciclovir hydrochloride] (20 µM) | 1.1 | 0.991 | 1.03 | 0.987 | 0.998 (inactive) | 0.983 (inactive) | 0.964 (inactive) | 1.01 (inactive) | 1.01 (inactive) | 1.01 (inactive) | 1.01 (inactive) | 0.926 (inactive)
18 | OC[C@H]1OC(O)[C@H](O)[C@@H](O)[C@@H]1O (stereo partly specified) [Glucose/Dextrose] (50 µM) | 1.15 | 0.989 | 1.01 | 1.19 | 1.03 (inactive) | 1.01 (inactive) | 0.971 (inactive) | 0.982 (inactive) | 0.872 (inactive) | 1.11 (inactive) | 1.09 (inactive) | 0.935 (inactive)
19 | COc1cc2nc(N3CCN(C(=O)C4COc5ccccc5O4)CC3)nc(N)c2cc1OC (stereo unspecified) [Doxazosin mesylate] (20 µM) | 0.926 | 0.974 | 0.995 | 1.13 | 1.01 (inactive) | 1.1 (inactive) | 0.943 (inactive) | 1.02 (inactive) | 1 (inactive) | 0.983 (inactive) | 0.991 (inactive) | 0.932 (inactive)
20 | Cc1cc(NS(=O)(=O)c2ccc(N)cc2)no1 [Sulfamethoxazole] (20 µM) | 1.01 | 1.11 | 1.06 | 0.913 | 1.12 (inactive) | 0.999 (inactive) | 1.01 (inactive) | 1.13 (inactive) | 1.03 (inactive) | 0.911 (inactive) | 1 (inactive) | 0.978 (inactive)
21 | COc1ccc2c(c1)c(CC(=O)OC/C=C(\C)CC/C=C(\C)CCC=C(C)C)c(C)n2C(=O)c1ccc(Cl)cc1 [Indometacin farnesil] (20 µM) | 1.02 | 1.04 | 1.06 | 1.16 | 0.986 (inactive) | 0.94 (inactive) | 1.03 (inactive) | 1.03 (inactive) | 1.01 (inactive) | 1.04 (inactive) | 0.984 (inactive) | 1.06 (inactive)
22 | COc1cc(NC(C)CCCN)c2ncccc2c1 (stereo unspecified) [Primaquine diphosphate] (20 µM) | 1.08 | 1.02 | 1.07 | 0.905 | 0.851 (inactive) | 1.03 (inactive) | 1.07 (inactive) | 1.03 (inactive) | 0.943 (inactive) | 1 (inactive) | 1.02 (inactive) | 1.09 (inactive)
23 | CC1(C)O[C@@H]2[C@@H](CO[C@@]3(COS(N)(=O)=O)OC(C)(C)O[C@@H]23)O1 [Topiramate] (20 µM) | 0.915 | 0.972 | 0.997 | 1.06 | 1 (inactive) | 0.998 (inactive) | 0.947 (inactive) | 1.01 (inactive) | 0.98 (inactive) | 1.01 (inactive) | 0.989 (inactive) | 0.951 (inactive)
